Measurements reported in PubChem BioAssay AID2069 (Sanford-Burnham Center for Chemical Genomics, 2009).
Screen size: about 1,200 compounds; about 210 (18%) were called active. Cut-off read from the data, not from the text of the source: active = inhibition above about 30%; inactive = the rest. The list is a sample of the results.

Assay: fluorescence readout artefact check – biochemical, HTRF, uHTS, artefact control for SUMOylation inhibitor project, confirmation (AID 2069)
Conditions: HTRF interference counterscreen, at 35 µM, stronger effect = higher value
In the case of `O=C1C(NS(=O)(=O)c2cccs2)=C(N2CCN(c3cccc(C(F)(F)F)c3)CC2)C(=O)c2ccccc21`, the inhibition is reported as -7.25% (inactive). For `OCCNC(=S)Nc1ccc2nsnc2c1`, the inhibition was 10.1% (inactive). In the case of `CC(C)(C)OC(=O)c1c(N)n(CCCN2CCCC2=O)c2nc3ccccc3nc12`, the inhibition is reported as 41.4% (active). In the case of `COC(=O)c1scc(C)c1NC(=O)C(Cl)c1ccccc1` (stereo not given), the inhibition is reported as 0.85% (inactive). With `S=C(Nc1ccc2nsnc2c1)N1CCCCC1` the inhibition was 16.2% (inactive). In the case of `O=c1nc2s/c(=C\c3ccco3)c(=O)n2nc1Cc1ccc(F)cc1`, the inhibition is reported as -3.1% (inactive). In the case of `Cc1ccc(C(=O)O)cc1-c1ccc(/C=C2\SC(=O)N(CC(=O)Nc3ccc4c(c3)OCO4)C2=O)o1`, the inhibition is reported as 23.6% (inactive). For `Oc1cccc(C=NCc2ccccc2)c1O`, the inhibition was -0.8% (inactive). For `O=C(N/N=C/c1ccc(F)cc1)c1cc(-c2ccco2)nc2ccccc12`, the inhibition was 13% (inactive). With `Cc1ccc(NC(=O)Nc2ccno2)cc1` the inhibition was 48.2% (active). In the case of `CCn1c2ccccc2c2c3ncc4cccn4c3ccc21`, the inhibition is reported as 31.1% (active). For `COc1ccc(/C=N/N=C2/CC(C)(C)Cc3n[nH]c(=O)cc32)cc1`, the inhibition was 0.85% (inactive). For `N#Cc1c(N)n(CCNC(=O)c2ccccc2)c2nc3ccccc3nc12`, the inhibition was 19.1% (inactive). With `CCc1ccc2c(c1)C(NC(C)=O)C(=O)N2CCN1CCOCC1` (stereo not given) the inhibition was 30.8% (active). With `Cc1cccc(NC(=O)CC2Nc3cccc4cccc(c34)NC2=O)c1` (stereo not given) the inhibition was -17.8% (inactive). For `S=C(Nc1ccc2nsnc2c1)NC1CCCCC1`, the inhibition was 10.2% (inactive). For `N#Cc1c(-c2ccccc2)nc(SCC(=O)N2c3ccccc3Sc3ccccc32)[nH]c1=O`, the inhibition was 15.3% (inactive). For `COc1cc(OC)c(/C=N/NC(=O)c2ccc(NC(C)=O)cc2)cc1Br`, the inhibition was 23.1% (inactive). In the case of `COc1ccc(C(=O)Nc2ccc(-c3nnn(CC(=O)N4CCN(C(=O)c5ccco5)CC4)n3)cc2)cc1`, the inhibition is reported as 25.6% (inactive). With `COc1cc2c(C#N)c(N3CCN(C)CC3)nc(N)c2c(N)n1` the inhibition was 43.2% (active). With `N#Cc1c(-c2ccc(Cl)cc2)cc(-c2cccs2)nc1SCC(=O)O` the inhibition was -4.9% (inactive). With `O=C(N=Nc1c(O)n(Cc2ccccc2)c2ccccc12)c1cc2ccccc2cc1O` the inhibition was 10.8% (inactive). With `CN(C)c1cccc2c(S(=O)(=O)Nc3ccccn3)cccc12` the inhibition was 20% (inactive). With `O=C(O)c1cccc(N2C(=O)/C(=C/c3ccc(SCc4ccc(Cl)cc4)o3)SC2=S)c1` the inhibition was 14.9% (inactive). In the case of `CCN1C(=O)c2cccc3c(N)ccc1c23`, the inhibition is reported as -24.4% (inactive). With `S=c1[nH]nc(-c2cccnc2)n1/N=C/C=C/c1ccco1` the inhibition was -1.7% (inactive). For `O=C(Nc1ccc(Br)cc1)c1ccc(N2C(=O)C3CC=C(Cl)CC3C2=O)cc1` (stereo not given), the inhibition was -0.95% (inactive). For `CCOC(=O)C1=C(C)N=c2s/c(=C\c3ccc(OCC(=O)O)cc3)c(=O)n2C1c1ccc(OC(C)C)cc1` (stereo not given), the inhibition was 12.8% (inactive). In the case of `COc1cc2c(C#N)c(N3CCCCC3)nc(N)c2c(N)n1`, the inhibition is reported as 25.2% (inactive). For `Oc1ccc(NCc2cccc(OCc3ccccc3)c2)cc1`, the inhibition was -19.4% (inactive). In the case of `Cc1cc(NC(=O)CSc2nc3cc(C(=O)NCCCOC(C)C)ccc3c(=O)n2Cc2ccco2)no1`, the inhibition is reported as 6.6% (inactive). For `Cc1[nH][nH]c(=O)c1C(c1ccc(-c2ccccc2C(=O)O)o1)c1c(C)[nH][nH]c1=O`, the inhibition was 9.65% (inactive). In the case of `COc1ccccc1NC(=O)CSc1ccc2nnc(-c3ccccn3)n2n1`, the inhibition is reported as -3.25% (inactive). For `S=C(Nc1ccc2nc(-c3ccccn3)c(-c3ccccn3)nc2c1)N1CCOCC1`, the inhibition was 10.8% (inactive). With `CN(C)S(=O)(=O)c1cccc(-c2nn(-c3ccccc3)cc2/C=C2\SC(=S)NC2=O)c1` the inhibition was -4% (inactive). For `COc1ccc(-c2nc3c(c(SCC(=O)Nc4cccc(O)c4)n2)Cc2c(CO)cnc(C)c2O3)cc1`, the inhibition was -1.05% (inactive). For `Cc1ccc(S(=O)(=O)c2cc3c(=O)n4ccccc4nc3n(Cc3ccco3)c2=N)cc1C`, the inhibition was 9.75% (inactive). With `O=c1c(-c2ccccc2)coc2c(CN3CCCC3)c(O)ccc12` the inhibition was 42% (active). With `CCC(NC(=O)Cc1c(C)c2c(cc(C)c3c(C)c(C)oc32)oc1=O)C(=O)O` (stereo not given) the inhibition was 51.6% (active). For `Cc1c(N2C(=O)c3ccc4c5c(ccc(c35)C2=O)CC4)c(=O)n(-c2ccccc2)n1C`, the inhibition was 39.8% (active). For `COc1ccc(/C=C2/SC(=S)N(c3ccc(S(=O)(=O)Nc4nccs4)cc3)C2=O)cc1`, the inhibition was -18% (inactive). In the case of `Cc1c(C(=O)Nc2ccc(F)cc2)cn2c(nc3ccccc32)c1C#N`, the inhibition is reported as 19.4% (inactive). With `N=c1c(S(=O)(=O)c2ccccc2)cc2c(=O)n3ccccc3nc2n1Cc1ccco1` the inhibition was 14.8% (inactive). With `CCN(Cc1cc(=O)n2ccsc2n1)c1cccc2ccccc12` the inhibition was 1.45% (inactive). In the case of `CCOC(=O)c1c2ccc(OCC(=O)N/N=C/c3ccc(C)cc3)cc2n2ccccc12`, the inhibition is reported as 19.8% (inactive). With `Cn1c(C(=O)NCC2CCCO2)cc2c(=O)n3ccccc3nc21` (stereo not given) the inhibition was 51% (active). For `S=C(Nc1ccc2nsnc2c1)N1CCCC1`, the inhibition was 35.6% (active). With `Cc1ccc(/C=N/NC(=O)c2cccc(S(=O)(=O)Nc3cccc(Cl)c3)c2)o1` the inhibition was 9.55% (inactive). In the case of `O=C(Nc1cccc2cccc(NC(=O)c3ccco3)c12)c1ccco1`, the inhibition is reported as -6.45% (inactive). For `C/C(=N\NC(=O)c1cc(O)ccc1O)c1cccc(NC(=O)c2ccc(Cl)cc2)c1`, the inhibition was -7.9% (inactive). With `O=c1cc(CSc2nnnn2-c2ccccc2)nc(Nc2ccc(F)cc2)[nH]1` the inhibition was 3.3% (inactive). With `Cc1ccc(NC(=O)Nc2cccn(Cc3c(F)cccc3Cl)c2=O)cc1` the inhibition was 3.65% (inactive). In the case of `CCOc1ccc(-n2c(SCC(=O)Nc3ccc(CC)cc3)nc3n[nH]c(C)c3c2=N)cc1`, the inhibition is reported as 23.6% (inactive). For `N#Cc1cc2ccc(N3CCOCC3)cc2cc1C#N`, the inhibition was 9.35% (inactive). In the case of `O=C(NN1C(=O)CSC1=S)C(=O)NN1C(=O)CSC1=S`, the inhibition is reported as 32.4% (active). With `COc1ccc(S(=O)(=O)C(C#N)c2nc3ccccc3nc2N2CCC(C)CC2)cc1` (stereo not given) the inhibition was -6% (inactive). With `CC1=NN(c2ccc(C)cc2C)C(=O)C1C(c1cccc(O)c1)C1C(=O)N(c2ccc(C)cc2C)N=C1C` (stereo not given) the inhibition was -2.1% (inactive). With `Cc1sc2nc3ccc(NCc4ccco4)nn3c(=O)c2c1C` the inhibition was 44.4% (active). For `CC1CCCCC1NC(=O)c1cc2c(=O)n3ccccc3nc2n1C` (stereo not given), the inhibition was 57.8% (active). In the case of `CC(O)C(=O)N/N=C/c1cccc(Cl)c1Cl` (stereo not given), the inhibition is reported as -5.5% (inactive). With `COCCn1c(-c2ccco2)nc2nc3ccccc3nc21` the inhibition was 12.7% (inactive). In the case of `O=C(CNc1cccc2ccccc12)N/N=C/c1ccc([N+](=O)[O-])cc1`, the inhibition is reported as -4% (inactive). With `CN(C)c1cccc(C(=O)OCc2cc(=O)oc3cc(O)ccc23)c1` the inhibition was 3.4% (inactive). For `COc1ccc(C)c2sc(NC(=O)c3cccc(N4C(=O)CCC4=O)c3)nc12`, the inhibition was 21% (inactive). In the case of `CCOC(=O)c1sc(NC(=O)c2cccc(S(=O)(=O)N3CCc4ccccc43)c2)c(C#N)c1C`, the inhibition is reported as -22.4% (inactive). For `CCOc1ccc(S(=O)(=O)N2CCCC(C(=O)NCc3ccco3)C2)cc1` (stereo not given), the inhibition was -1.5% (inactive). In the case of `COCCN=c1scc(-c2ccco2)n1/N=C/c1ccc(O)c(O)c1O`, the inhibition is reported as -18.7% (inactive). For `CCc1ccc(NC(=O)C(CC)Sc2nc3cc4c(cc3c(=O)n2Cc2ccco2)OCO4)cc1` (stereo not given), the inhibition was 6.65% (inactive). With `CCN(CC)C(=O)c1sc2nc(-c3ccncc3)[nH]c(=O)c2c1C` the inhibition was 47.2% (active). In the case of `Fc1ccc(NC(=S)Nc2cccc3ccccc23)cc1F`, the inhibition is reported as -11.7% (inactive). With `O=[N+]([O-])c1ccc(O)c(C=Nc2cccc3ncccc23)c1` the inhibition was 4.3% (inactive). In the case of `CCCCn1c(NC(=O)c2ccccc2Cl)c(C#N)c2nc3ccccc3nc21`, the inhibition is reported as 20.8% (inactive). In the case of `O=[N+]([O-])c1ccc2[nH]c(O)c(N=NC(=S)Nc3cccnc3)c2c1`, the inhibition is reported as -5.4% (inactive). In the case of `Cc1ccc2nsnc2c1NC(=O)c1ccc(-c2cc(Cl)ccc2Cl)o1`, the inhibition is reported as 20.6% (inactive). With `COc1cc(O)c(NC(C)=O)c2nonc12` the inhibition was 6.2% (inactive). In the case of `Cc1cccn2cc(-c3ccc(S(=O)(=O)N4CCOCC4)cc3)nc12`, the inhibition is reported as 40.8% (active). With `O=C(Cn1nnc2ccccc21)NCc1ccccc1` the inhibition was -8.55% (inactive). In the case of `CNc1nnc(-c2cc3ccccc3oc2=O)s1`, the inhibition is reported as 23.1% (inactive). For `COc1cccc(C(c2c(C)[nH]n(-c3ccccc3)c2=O)c2c(C)[nH]n(-c3ccccc3)c2=O)c1OC`, the inhibition was -27.4% (inactive). With `NC(=O)CC(NC(=O)Cc1ccc(Br)cc1)c1ccc(NCCOc2ccccc2)c([N+](=O)[O-])c1` (stereo not given) the inhibition was 7.3% (inactive). For `N=c1c(S(=O)(=O)c2ccc(Br)cc2)cc2c(=O)n3ccccc3nc2n1Cc1ccco1`, the inhibition was -13.2% (inactive). With `O=c1[nH]c(Nc2ccc(F)cc2)cc2ccccc12` the inhibition was 29.8% (inactive). With `CC(C)c1ccc(NC(=S)Nc2cccc3ccccc23)cc1` the inhibition was -7.9% (inactive). For `COc1ccccc1Oc1c(C)oc2c(CN3CCN(C)CC3)c(O)ccc2c1=O`, the inhibition was 30.4% (active). With `CCOc1ccc(NC(=O)c2ccc(NC(=O)c3ccc(CN4CCOCC4)cc3)cc2)cc1` the inhibition was 5.55% (inactive). In the case of `O=C(Cn1c2ccccc2c(=O)c2ccccc21)N/N=C/c1cc([N+](=O)[O-])ccc1N1CCCCCC1`, the inhibition is reported as 10.9% (inactive). In the case of `C=CCOc1c(Cl)cc(CNc2ccc3[nH]c(=O)[nH]c3c2)cc1OC`, the inhibition is reported as -12.6% (inactive). For `Cc1ncc(CO)c(/C=N/NC(=O)c2cc(O)c(O)c(O)c2)c1O`, the inhibition was 0.4% (inactive). For `N#C/C(=C\c1ccc(-c2ccc([N+](=O)[O-])cc2)o1)C(=O)Nc1nc(-c2cccs2)cs1`, the inhibition was 0.8% (inactive). In the case of `N#Cc1c(NC(=O)CSc2ncnc3sccc23)oc(-c2ccco2)c1-c1ccco1`, the inhibition is reported as 7.1% (inactive). In the case of `Cn1c(C(=O)N2CCN(C(=O)c3ccco3)CC2)cc2c(=O)n3ccccc3nc21`, the inhibition is reported as 57.9% (active). For `O=C1NC(=O)c2cc(NC(=O)C3CCCCC3)ccc21`, the inhibition was 25.4% (inactive). In the case of `O=C(CSc1nnc(SCc2ccc(Cl)cc2)s1)N/N=C/c1c[nH]c2ccccc12`, the inhibition is reported as 9.75% (inactive). In the case of `Nc1c(C(=O)Nc2ccc(F)cc2)sc2nc(-c3ccco3)ccc12`, the inhibition is reported as 47% (active). In the case of `O=C(/C=C/c1ccco1)NC(=S)NNC(=O)c1ccco1`, the inhibition is reported as -18.9% (inactive). In the case of `Cc1nc2ccc(NC(=O)NCc3ccco3)cc2s1`, the inhibition is reported as 31.5% (active). With `Cc1ccc(C(=O)N[C@H](C(=O)Nc2cc(Cl)cc(Cl)c2)C(C)C)cc1` the inhibition was 3.15% (inactive). With `Cc1cc(-c2csc(N)n2)c(C)n1Cc1ccco1` the inhibition was -4.05% (inactive). For `CCOC(=O)N1CCc2c(sc3c2c(=O)n(Cc2ccccc2)c(=O)n3CC(=O)NCCOC)C1`, the inhibition was -6.7% (inactive). With `COC(=O)c1cc(O)cc(OC)c1Oc1cc(C)cc(O)c1C(=O)O` the inhibition was 11% (inactive).
